This note sets out measurements from PubChem BioAssay (NCATS).

Test [1] is described as follows: qHTS for differential inhibitors of proliferation of Plasmodium falciparum line 7G8 (AID 1815).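 Further: parasite growth measured after three days of incubation; plate controls were vehicle wells for no effect and reference inhibitor wells for full effect.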 Background: Quantitative high-throughput screening tests each substance at several concentrations.
Test [2] in a line: qHTS for differential inhibitors of proliferation of Plasmodium falciparum line W2 (AID 1883).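 Further: parasites grown with compound for 72 h before lysis and staining.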 Further: potency means the concentration at half of the fitted maximal effect.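 On activity change, negative = inhibition: 0% = vehicle wells and -100% = control inhibitor wells.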 As to conditions: Potency: Plasmodium falciparum W2 proliferation inhibition.
The nature of test [3]: qHTS Assay for Modulators of Human Peripheral Myelin Protein 22 (PMP22) Expression/Activity (AID 1967; active means well fitted curve in the direction sought with a large enough effect in the signal ratio; the % refers to the signal ratio;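 further: 0% = untreated cells and 100% end not stated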). The procedure, abridged:
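Luminescence ratio of Pmp22 promoter-driven green luciferase to EF-alpha-driven red luciferase, in engineered mouse MSC80 Schwann cells, served as read-out. Compounds were incubated 24h; untreated cells defined 0% Activity; curves were classified by r2, magnitude and activity.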

The target of test [4] is Guanine nucleotide-binding protein G(i) subunit alpha-1 (Homo sapiens) (UniProt P63096). The test is described as follows: qHTS Assay for Inhibitors of RGS12 GoLoco Motif Activity (Green Fluorophore) (AID 879).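 Further: 0% = labeled peptide with Gαi1 and full inhibition = labeled peptide alone without protein; negative values mean loss of peptide binding seen as reduced polarization.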 Put shortly:
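Fluorescence polarization assay: 50 nM Gαi1 with 10 nM FITC-labeled RGS12 GoLoco peptide in 10 mM Tris pH 7.5, 150 mM NaCl, 0.1 mM GDP, 0.05% NP40, 10 min at room temperature with compound.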

Test [5] addresses Pyruvate kinase (Leishmania mexicana) (UniProt Q27686). The test is described as follows: qHTS Validation Assay for Inhibitors of Leishmania Mexicana Pyruvate Kinase (AID 945).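 Further: 0% = DMSO only neutral control wells.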 Put shortly: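 Substrate mix (0.5 mM PEP, 0.1 mM ADP, 7 mM MgCl2, 50 mM KCl, pH 7.2 imidazole) received compound by pin tool, then 0.2 nM LmPYK E451W. After 1 h at room temperature, PKLight was added and luminescence measured.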

Test [6] deals with Pyruvate kinase PKM (Homo sapiens) (UniProt P14618). The test can be described thus: qHTS Assay for Activators of Human Muscle Pyruvate Kinase (AID 954; active means well fitted curve in the direction sought with a large enough effect, not every such curve was filed as active;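 further: 0% = uninhibited enzyme and -100% = no enzyme or full thiadiazolimine inhibition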). Put shortly: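 Reaction: 0.1 nM purified PKM2 with 0.5 mM phosphoenolpyruvate and 0.1 mM ADP, room temperature, 1 h. Readout: luciferase-based ATP luminescence after stop reagent. Activators judged against a 0.3 nM enzyme column.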
Pyruvate kinase PKM (Homo sapiens), sequence (P14618 whole entry, looked up): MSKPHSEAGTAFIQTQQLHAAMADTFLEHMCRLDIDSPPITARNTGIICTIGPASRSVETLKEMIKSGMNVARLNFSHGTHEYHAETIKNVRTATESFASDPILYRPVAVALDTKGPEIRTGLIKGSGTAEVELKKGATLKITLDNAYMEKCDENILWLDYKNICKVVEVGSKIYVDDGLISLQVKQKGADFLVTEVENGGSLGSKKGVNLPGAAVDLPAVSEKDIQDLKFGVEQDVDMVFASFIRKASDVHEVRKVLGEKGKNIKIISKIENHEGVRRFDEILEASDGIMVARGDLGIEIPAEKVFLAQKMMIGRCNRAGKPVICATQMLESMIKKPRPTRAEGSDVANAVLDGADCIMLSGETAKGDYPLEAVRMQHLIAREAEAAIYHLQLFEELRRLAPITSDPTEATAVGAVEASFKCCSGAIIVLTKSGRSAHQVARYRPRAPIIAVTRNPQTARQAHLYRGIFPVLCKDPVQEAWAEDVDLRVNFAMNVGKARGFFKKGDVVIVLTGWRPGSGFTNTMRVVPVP

In test [7] the target is Alpha-galactosidase A (Homo sapiens) (UniProt P06280). The test can be described thus: Counterscreen for Glucocerebrosidase Inhibitors: qHTS Assay for Human alpha-Galactosidase at pH 4.5 (AID 992). Further: 0% is about no effect. The procedure, abridged: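 Concentration-response curves (0.7 nM to 77 uM final) were modeled with the Hill equation to give AC50. Reactions: 2 nM enzyme, 80 uM fluorogenic alpha-galactoside, pH 4.5 citric acid buffer, 20 min, room temperature.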
Alpha-galactosidase A (Homo sapiens), sequence (P06280 whole entry, looked up): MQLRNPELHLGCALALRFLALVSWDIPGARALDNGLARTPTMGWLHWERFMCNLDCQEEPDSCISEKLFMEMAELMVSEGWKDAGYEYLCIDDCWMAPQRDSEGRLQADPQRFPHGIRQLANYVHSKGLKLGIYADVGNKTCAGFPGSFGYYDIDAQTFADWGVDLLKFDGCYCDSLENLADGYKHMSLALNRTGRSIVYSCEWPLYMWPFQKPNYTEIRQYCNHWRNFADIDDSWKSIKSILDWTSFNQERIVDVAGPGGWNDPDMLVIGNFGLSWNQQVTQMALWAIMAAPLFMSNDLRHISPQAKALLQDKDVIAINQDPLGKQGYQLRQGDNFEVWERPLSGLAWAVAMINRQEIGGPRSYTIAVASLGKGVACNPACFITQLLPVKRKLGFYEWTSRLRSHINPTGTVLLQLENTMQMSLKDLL

In test [8] the target is alpha-glucosidase (Oryza sativa, rice) (UniProt Q653V4). The test can be described thus: Counterscreen for Glucocerebrosidase Inhibitors: qHTS Assay for Rice alpha-Glucosidase at pH 5.0 (AID 997).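 Further: 0% = full activity with enzyme and -100% = basal without enzyme.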 Put shortly: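 Rice alpha-glucosidase (4 nM final) with 400 uM 4-methylumbelliferyl-alpha-D-glucopyranoside in citrate buffer pH 5.0, 20 min at room temperature, stopped at pH 10; fluorescence 365/440 nm, compounds 0.7 nM–77 uM, AC50 from Hill fits.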
On the technique in general: Counterscreens check selectivity or assay interference.

For test [9], the target named is M-phase phosphoprotein 8 (Homo sapiens) (UniProt Q99549). The test can be described thus: qHTS Validation Assay for Inhibitors for MPP8 Chromodomain Interactions with Methylated Histone Tails (AID 488949). Further: nearly all actives have a fitted effect of over 55% in size. Further: potency means the concentration at half of the fitted maximal effect.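 On activity change, negative = inhibition: 50 nM MPP8 with 50 nM peptide preformed then compounds added for 30 min; AlphaScreen signal from MPP8 chromodomain bound to biotinylated H3K9me3 peptide; top concentration of the series differs between compounds; on the % scale 0 is the no-effect control and ±100 the full control effect.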 The procedure, abridged: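 50 nM MPP8 + 50 nM b-H3K9me3 peptide, PBS pH 7.4/0.01% Tween-20, 30 min RT; + cpd 30 min RT; + AlphaScreen donor/Ni-chelate acceptor beads 10 ug/mL final, 30 min dark; luminescence read.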
M-phase phosphoprotein 8 (Homo sapiens), sequence (Q99549 whole entry, looked up): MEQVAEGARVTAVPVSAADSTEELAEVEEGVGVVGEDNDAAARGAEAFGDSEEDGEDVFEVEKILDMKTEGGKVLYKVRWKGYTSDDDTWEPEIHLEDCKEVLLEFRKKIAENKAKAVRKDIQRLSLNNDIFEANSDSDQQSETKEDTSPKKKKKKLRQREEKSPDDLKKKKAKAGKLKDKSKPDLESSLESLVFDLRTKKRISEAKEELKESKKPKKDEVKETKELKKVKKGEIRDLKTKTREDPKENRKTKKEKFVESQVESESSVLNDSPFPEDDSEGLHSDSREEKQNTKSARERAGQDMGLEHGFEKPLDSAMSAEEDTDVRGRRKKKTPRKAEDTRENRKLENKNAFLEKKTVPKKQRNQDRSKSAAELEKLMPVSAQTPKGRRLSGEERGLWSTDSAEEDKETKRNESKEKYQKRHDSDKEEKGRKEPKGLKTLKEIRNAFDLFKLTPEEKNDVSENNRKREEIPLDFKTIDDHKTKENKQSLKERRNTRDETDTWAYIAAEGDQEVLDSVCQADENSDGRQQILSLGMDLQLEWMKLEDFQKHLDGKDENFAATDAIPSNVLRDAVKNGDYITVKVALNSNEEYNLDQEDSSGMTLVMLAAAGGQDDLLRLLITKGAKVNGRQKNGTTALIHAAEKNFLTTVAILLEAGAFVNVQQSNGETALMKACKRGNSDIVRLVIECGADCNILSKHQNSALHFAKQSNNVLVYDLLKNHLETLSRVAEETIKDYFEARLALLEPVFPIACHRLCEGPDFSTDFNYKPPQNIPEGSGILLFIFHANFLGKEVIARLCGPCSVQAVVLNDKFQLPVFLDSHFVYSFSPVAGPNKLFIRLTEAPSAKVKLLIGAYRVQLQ

Test [10] can be described thus: Primary qHTS for inhibitors of nuclear receptor binding SET domain protein 2 (NSD2) in an isogenic RCH-ACV NSD2 p.E1099K mutant (9B) (AID 1645876). Further: potency means the concentration at half of the fitted maximal effect; nearly all actives have a fitted effect of over 70% in size.
A short description of test [11]: Primary qHTS for inhibitors of nuclear receptor binding SET domain protein 2 (NSD2) in an RCH-ACV wild type WT cells (2C) (AID 1645877). Further: potency means the concentration at half of the fitted maximal effect; nearly all actives have a fitted effect of over 70% in size.
Test [12] has as its target Phospholipid hydroperoxide glutathione peroxidase GPX4 (Homo sapiens) (UniProt P36969). The test is described as follows: Primary qHTS Assay for Inhibitors of Recombinant Selenoprotein Glutathione Peroxidase 4 (GPX4) (AID 1845192). Further: on the % scale 0 is the no-effect control and ±100 the full control effect; nearly all actives have a fitted effect of over 65% in size. The settings on record: outcome: dose series up to 50 µM unless noted. The procedure, abridged: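 GR-coupled readout: 100 nM GR, 1 mM GSH, 0.5 mM NADPH; NADPH fluorescence (ex 340/em 450 nm) read at t=0 and after 15 min RT. GPX4 200 nM, preincubated 30 min with compound; substrate 0.5 mM CHP.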

The nature of test [13]: AP1 Signaling Pathway (AID 357; active means well fitted curve in either direction with a large enough effect, not every such curve was filed as active;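 further: ME-180 reporter cells stimulated with EGF at its EC50 level; on the % scale 0 is the no-effect control and ±100 the full control effect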). As to conditions: ME-180 AP-1-bla reporter, EGF-induced, beta-lactamase ratio, 5 h; at 7.69 µM (top of the series) unless noted. The procedure, abridged:
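Modulation of EGF-driven AP-1 transcription was assessed with a beta-lactamase reporter in ME-180 cells. Compound and EC50 EGF were co-incubated 5 hours at 37 °C before 2.5-hour CCF4 loading at room temperature and dual-emission reading.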

In test [14] the target is Cytochrome P450 1A2 (Homo sapiens) (UniProt P05177). The test is described as follows: p450-cyp1a2 (AID 410; calls by dose curve; further: potency means the concentration at half of the fitted maximal effect). Put shortly:
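20nM CYP1A2 with 100uM Luciferin-ME (at Km) in 100mM KPO4; compound preincubated 10 min, NADPH regeneration added, 60 min at room temperature. Luciferin quantified by luminescence after detection reagent; normalized to 57 uM furafylline.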

A short description of test [15]: Stat Signaling Pathway (AID 446; active means well fitted curve in either direction with a large enough effect, not every such curve was filed as active;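 further: ME-180 cervical cancer cells given 40 pM IL-6 alongside compound; SIE-controlled beta-lactamase reporter measured as 460/530 nm FRET emission ratio; on the % scale 0 is the no-effect control and ±100 the full control effect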). The settings on record: ME-180 SIE beta-lactamase reporter, IL-6 stimulated, 5 h; at 7.69 µM (top of the series) unless noted. The procedure, abridged:
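Screening format detects activators and inhibitors alike: ME-180 SIE-bla cells stimulated at 40 pM IL-6 for 5 hrs with compound, then dual-emission beta-lactamase read at 405 nm excitation.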

Test [16] deals with Glucocorticoid receptor (Homo sapiens) (UniProt P04150). The test is described as follows: GR-GFP Redistribution (AID 450;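 active means compounds whose dose series gives a full or clear partial fitted curve of increased nuclear translocation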; further: potency means the concentration at half of the fitted maximal effect). The settings on record: U2OS GR-GFP nuclear translocation, laser cytometry, 2 h.
Glucocorticoid receptor (Homo sapiens), sequence (P04150 whole entry, looked up): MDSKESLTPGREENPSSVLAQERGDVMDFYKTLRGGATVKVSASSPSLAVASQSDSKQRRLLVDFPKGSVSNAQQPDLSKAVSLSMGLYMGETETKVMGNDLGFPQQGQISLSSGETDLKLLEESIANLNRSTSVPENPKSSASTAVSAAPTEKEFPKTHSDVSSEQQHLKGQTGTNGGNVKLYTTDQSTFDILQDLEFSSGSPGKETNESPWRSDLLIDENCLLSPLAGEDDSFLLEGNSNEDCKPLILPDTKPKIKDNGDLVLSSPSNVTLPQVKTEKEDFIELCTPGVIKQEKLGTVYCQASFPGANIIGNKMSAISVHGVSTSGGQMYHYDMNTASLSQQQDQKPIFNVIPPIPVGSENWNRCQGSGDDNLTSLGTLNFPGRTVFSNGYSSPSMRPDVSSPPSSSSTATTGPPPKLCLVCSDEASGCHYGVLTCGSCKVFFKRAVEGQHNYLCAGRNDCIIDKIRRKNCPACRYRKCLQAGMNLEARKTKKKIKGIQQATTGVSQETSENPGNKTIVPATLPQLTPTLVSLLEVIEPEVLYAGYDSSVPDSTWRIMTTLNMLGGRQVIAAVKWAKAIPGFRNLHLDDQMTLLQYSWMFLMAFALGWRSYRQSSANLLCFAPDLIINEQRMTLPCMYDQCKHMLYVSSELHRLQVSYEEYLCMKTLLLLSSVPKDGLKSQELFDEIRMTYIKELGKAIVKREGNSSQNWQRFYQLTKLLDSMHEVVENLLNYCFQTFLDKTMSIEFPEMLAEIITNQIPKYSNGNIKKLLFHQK
For test [17] the target is unchanged. The test is described as follows: GR-EFC Redistribution (AID 451; calls by dose curve; further: potency means the concentration at half of the fitted maximal effect). The settings on record: CHO-K1 GR-EFC translocation, beta-gal luminescence, 2 h. The procedure, abridged:
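CHO-K1 cells stably expressing nuclear-localized β-gal enzyme acceptor and GR fused C-terminally to the enzyme donor fragment; ligand-driven nuclear translocation restores β-gal by complementation. Compounds titrated up to 46 uM final, 2 h at 37 °C; luminescence read.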

The nature of test [18]: qHTS for differential inhibitors of proliferation of Plasmodium falciparum line Dd2 (AID 1882).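 Further: plate controls were DMSO vehicle for no effect and 0.29 µM artemisinin for full effect; nearly all actives have a fitted effect of over 65% in size.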 As to conditions: Potency: Plasmodium falciparum Dd2 proliferation inhibition. The procedure, abridged:
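Dd2-infected erythrocytes (0.3% parasitemia, 2.5% hematocrit final) incubated with compound 72 h at 37 C, 5% CO2; lysed with saponin/Triton buffer containing SYBR Green I, incubated overnight in the dark, then read by fluorescence (485/535 nm). Normalized to 0.29 uM artemisinin and DMSO.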

The nature of test [19]: qHTS profiling for inhibitors of Plasmodium falciparum proliferation (AID 504749).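 Further: 0% = DMSO vehicle and full inhibition = artemisinin control; nearly all actives have a fitted effect of over 60% in size.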 As to conditions: P. falciparum in erythrocytes, SYBR Green DNA, 72 h, at 28.7 µM (top of the series). The procedure, abridged: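 Parasite proliferation within erythrocytes, 72 h exposure. Endpoint: SYBR Green I fluorescence after overnight lysis at room temperature. Controls: 0.29 uM artemisinin, DMSO.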

Values joined by “and” are separate entries in the source; they are usually repeats but may differ in a detail not shown here. Equal values may be shown once. Unmarked numbers belong to inactive results. Inconclusive results are not listed. Active and inactive are the calls of the source. Unless noted, the call rests on the fitted dose curve; in most records, active means well fitted curve in the direction sought with a large enough effect; inconclusive means small, poorly fitted or top-dose-only effect, or another doubt; inactive means no such curve, though single readings can be large; an effect the other way counts as inactive or inconclusive.

Pyruvate kinase (Leishmania mexicana), sequence (Q27686 2-499 E452W): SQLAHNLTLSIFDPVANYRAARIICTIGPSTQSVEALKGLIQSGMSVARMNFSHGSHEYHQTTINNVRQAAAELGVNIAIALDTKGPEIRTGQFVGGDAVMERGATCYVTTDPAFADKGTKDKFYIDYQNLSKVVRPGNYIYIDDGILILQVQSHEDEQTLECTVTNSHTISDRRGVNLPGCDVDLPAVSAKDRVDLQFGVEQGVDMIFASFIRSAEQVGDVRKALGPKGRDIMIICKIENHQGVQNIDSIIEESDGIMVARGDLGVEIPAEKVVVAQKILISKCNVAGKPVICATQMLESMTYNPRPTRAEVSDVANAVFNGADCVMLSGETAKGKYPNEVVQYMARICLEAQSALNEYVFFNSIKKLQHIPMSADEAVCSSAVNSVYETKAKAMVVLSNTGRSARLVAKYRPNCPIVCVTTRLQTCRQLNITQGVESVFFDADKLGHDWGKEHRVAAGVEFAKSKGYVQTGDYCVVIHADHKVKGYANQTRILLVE
Phospholipid hydroperoxide glutathione peroxidase GPX4 (Homo sapiens), sequence (P36969 whole entry, looked up): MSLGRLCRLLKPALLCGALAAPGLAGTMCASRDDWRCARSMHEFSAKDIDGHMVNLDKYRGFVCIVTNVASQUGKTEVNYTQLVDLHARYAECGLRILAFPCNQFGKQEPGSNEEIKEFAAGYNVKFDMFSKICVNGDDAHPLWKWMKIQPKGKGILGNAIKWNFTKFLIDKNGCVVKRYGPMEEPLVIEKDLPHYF
Cytochrome P450 1A2 (Homo sapiens), sequence (P05177 whole entry, looked up): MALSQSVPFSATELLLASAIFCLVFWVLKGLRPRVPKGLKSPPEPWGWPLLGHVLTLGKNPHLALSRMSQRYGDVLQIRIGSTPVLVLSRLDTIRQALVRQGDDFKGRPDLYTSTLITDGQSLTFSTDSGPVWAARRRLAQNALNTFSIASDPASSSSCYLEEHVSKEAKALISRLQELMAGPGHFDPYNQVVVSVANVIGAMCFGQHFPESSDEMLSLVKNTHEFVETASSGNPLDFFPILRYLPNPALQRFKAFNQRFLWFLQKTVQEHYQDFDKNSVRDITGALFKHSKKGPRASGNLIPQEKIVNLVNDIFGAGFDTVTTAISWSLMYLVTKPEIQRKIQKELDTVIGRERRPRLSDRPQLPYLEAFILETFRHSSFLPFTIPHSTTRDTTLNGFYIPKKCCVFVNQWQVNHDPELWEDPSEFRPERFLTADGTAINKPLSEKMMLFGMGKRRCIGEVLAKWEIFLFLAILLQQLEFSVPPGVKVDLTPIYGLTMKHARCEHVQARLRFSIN
Guanine nucleotide-binding protein G(i) subunit alpha-1 (Homo sapiens), sequence (P63096 whole entry, looked up): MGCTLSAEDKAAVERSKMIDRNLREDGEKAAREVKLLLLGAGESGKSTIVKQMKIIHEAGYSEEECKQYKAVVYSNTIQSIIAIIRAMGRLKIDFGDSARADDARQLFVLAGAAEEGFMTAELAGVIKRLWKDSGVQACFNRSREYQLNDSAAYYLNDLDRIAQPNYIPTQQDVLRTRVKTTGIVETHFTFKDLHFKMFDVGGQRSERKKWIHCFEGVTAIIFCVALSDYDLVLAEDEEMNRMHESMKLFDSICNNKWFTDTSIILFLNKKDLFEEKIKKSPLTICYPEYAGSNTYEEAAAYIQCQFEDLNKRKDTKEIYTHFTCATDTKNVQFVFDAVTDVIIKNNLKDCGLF

As to `NCC1OC(O[C@@H]2[C@H](O)[C@@H](OC3C(O)C(N)CC(N)C3OC3OC(CO)C(O)C(O)C3N)O[C@@H]2CO)C(N)C(O)C1O` (some centres undefined), the Potency result in test [1] and in test [2] was “inactive” each time. Also, the call in [3] was inactive.
Consider `OC[C@H]1O[C@@H](n2cnc3c(NCCc4ccccc4)ncnc32)[C@H](O)[C@H]1O`, for which the molecule was called inactive in test [4], in test [6], in test [7], in test [8] and in test [3]. For the same molecule, the Potency result in [5], in [1] and in test [9] was “inactive” each time.
For `Nc1nc(Nc2ccccc2)nc2c1ncn2[C@@H]1O[C@H](CO)[C@H](O)[C@H]1O`, the outcome in test [3] was inactive. The Potency entry in test [9] is “inactive”.
On to `CCc1cnn2c(NCc3ccc[n+]([O-])c3)cc(N3CCCC[C@H]3CCO)nc12`, for which the Potency in test [10] and in test [11] was 0.0372 µM (active) in each case. Further, in [12], the Potency entry is “inactive”.
With `Nc1ncnc2c1ncn2[C@@H]1O[C@H](C(=O)NC2CC2)[C@H](O)[C@H]1O`, the Potency entry in test [1] and in test [9] was “inactive” throughout. Moreover, the call in test [3] was inactive.
On to `N=C1Sc2ccccc2C2=NCCCN12`, for which the activity change, negative = inhibition in test [13] is 18% [at 38 µM]. For the same molecule, the Potency is 10 µM (active) in test [14], over 46 µM in test [16], over 46 µM in test [17] and 10 µM (active) in test [9]. Moreover, in test [15], the activity, negative = inhibition is -18.9% [at 38 µM]. Besides, the result in test [4], in test [6], in test [7] and in test [8] was inactive. In test [5], the Potency result is “inactive”.
`Nc1ncnc2c1nc(Sc1ccc(Cl)cc1)n2[C@H]1O[C@@H]2COP(=O)(O)O[C@H]2[C@@H]1O`: the Potency in test [2] is 10 µM (active). Moreover, in test [9], the Potency entry is “inactive”.
With `COc1cc(=O)n(C)c2c(OCC(O)C(C)(C)O)cccc12` (centres undefined), the Potency result in test [1] and in test [2] was “inactive” in each case. The molecule was classed as inactive in test [3].
Turning to `CCn1c(=O)c2[nH]c(-c3ccccc3)nc2n(CC)c1=O`, the activity change, negative = inhibition in test [13] is -2.19% [at 38 µM]. Besides, the Potency is 1 µM (active) in test [14], over 46 µM in [16] and over 46 µM in test [17]. In [15], the activity, negative = inhibition is 6.25% [at 38 µM]. In addition, the result in test [4], in [6], in [7] and in [8] was inactive. Moreover, the Potency entry in test [5] and in test [18] was “inactive” throughout.
Regarding `NCCNC(=O)c1ccc(Cl)cc1`, in [13], the activity change, negative = inhibition was -4.17% [at 38 µM]. Also, the Potency is 12.6 µM (active) and 10 µM (active) in test [14]; over 46 µM in test [16]; over 46 µM in test [17]. For the same molecule, the activity, negative = inhibition in test [15] is -2.11% [at 38 µM]. Besides, the outcome in [4], in test [6], in test [7] and in [8] was inactive. Moreover, the Potency entry in test [5], in test [1] and in test [2] was “inactive” in each case.
For `CN1CCN(c2ccc3nc(-c4cc(C(C)(C)C)c(OCCCC(=O)NCCCN=[N+]=[N-])c(C(C)(C)C)c4)[nH]c3c2)CC1`, the Potency in test [10] was 7.42 µM (active); in [11], 6.61 µM (active).
Take `CN1C(=O)CCC1c1cccnc1` (centres undefined): the Potency entry in [1], in [18] and in test [9] was “inactive” in each case. The molecule was classed as inactive in test [3]. For the same molecule, the activity, negative = inhibition is 0.771% in [19] (parasite line A) and 4.61% in test [19] (parasite line B).
Take `O=c1cc(N2CCOCC2)oc2c(-c3ccc4c(c3)OCCO4)csc12`: the Potency in test [10] and in test [11] was 0.59 µM (active) throughout. For the same molecule, the Potency result in test [12] was “inactive”.
As for `C[C@@H](Oc1ccc2[nH]nc(/C=C/c3cnn(CCO)c3)c2c1)c1c(Cl)cncc1Cl`, the figures for the Potency in test [10] and in test [11] were 0.833 µM (active) and 0.417 µM (active), respectively.
For `CO[C@H]1/C=C\C=C(\C)C(=O)NC2=CC(=O)C(NCCN(C)C)=C(C[C@@H](C)C[C@H](OC)[C@H](O)[C@@H](C)/C=C(/C)[C@@H]1OC(N)=O)C2=O`, the Potency in [10] was 0.332 µM (active). In addition, the Potency entry in test [12] is “inactive”.
For `O=C(O)CC[C@H](NC(=O)c1ccccc1C(=O)O)C(=O)O`, the Potency result in test [1], in test [18] and in test [2] was “inactive” in each case. Also, in test [3], the molecule was classed as inactive.
On to `OC[C@H]1O[C@@H](n2cnc3c(N[C@H]4CC5CCC4C5)ncnc32)[C@H](O)[C@@H]1O` (some centres undefined), for which the Potency result in [1] is “inactive”.
Regarding `NC(=O)C1=CN(C2OC(COP(=O)(O)OP(=O)(O)OC[C@H]3O[C@@H](n4cnc5c(N)ncnc54)[C@H](OP(=O)(O)O)[C@H]3O)C(O)C2O)C=CC1` (some centres undefined), the Potency entry in test [1], in test [18] and in test [2] was “inactive” throughout.
For `O=C(Cc1ccc(Cl)c(Cl)c1)OCCN1CCCC1`, the activity change, negative = inhibition in [13] was 17.4% [at 38 µM]. In addition, the Potency in test [14] was 12.6 µM (active); in test [16], over 46 µM; in test [17], over 46 µM. The activity, negative = inhibition in test [15] was 15.9% [at 38 µM]. The molecule was called inactive in test [4], in test [6], in test [7], in test [8] and in test [3]. The Potency result in [5], in [1] and in test [2] was “inactive” throughout.
